The list is not random: actives were taken first. Their share in the collection is about 5.4%.
Calb FLC: affects C. albicans growth with fluconazole; AID 1979; C. albicans CaCi-2 (fluconazole-resistant clinical isolate) + fluconazole, Alamar Blue growth, 48 h; 0.57% of 300,000 active; growth inhibition, % (no concentration beside the values);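 active = growth inhibition above about 58% in most replicates, limit read from the data, passing the limit was not always enough; inconclusive = exactly half the replicates above a set limit; inactive = most replicates below a set limit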;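 note: all wells also contain fluconazole at 8 µg/ml as a sub-toxic cotreatment; 0% = median of DMSO wells and 100% = median of geldanamycin control wells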
CSC inhib: blocks cancer stem cells; AID 2717; cancer stem cell-like cells viability, luminescence; inhibition, % at 7.5 µM; 1.1% of 300,000 active; in the data active = inhibition above about 75%; inconclusive = no clear call, values can overlap the other calls; tested in HMLE shEcad cells
PP1 inh: counter-screen for PP5 inhibitors: inhibitors of human PP1-alpha. P62136. purified PP1alpha, OMFP fluorescence. inhibition, % at 6.7 µM. 0.9% of 320,000 active;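 active = inhibition above the mean inhibition of all tested compounds plus 3 SD, computed separately for each screening campaign, cut at about 15% in these data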
Target sequence (P62136 whole entry, looked up): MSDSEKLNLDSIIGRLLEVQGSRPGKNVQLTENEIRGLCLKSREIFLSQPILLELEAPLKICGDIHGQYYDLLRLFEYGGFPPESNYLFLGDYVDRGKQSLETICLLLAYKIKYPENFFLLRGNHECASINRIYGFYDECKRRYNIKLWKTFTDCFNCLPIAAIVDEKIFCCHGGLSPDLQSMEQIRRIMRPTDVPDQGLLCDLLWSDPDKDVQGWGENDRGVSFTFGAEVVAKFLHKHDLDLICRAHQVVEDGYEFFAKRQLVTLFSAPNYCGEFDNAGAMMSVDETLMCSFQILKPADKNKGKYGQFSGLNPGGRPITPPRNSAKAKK
ALR H2O2 inh: inhibitors of human sulfhydryl oxidase ALR | P55789 | purified ALR, DTT oxidation, H2O2 HRP-luminol luminescence | inhibition, % (concentration not given with the values) | 3.8% of 290,000 active;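 active = mean replicate inhibition above about 79%, with every replicate also reaching it, limit read from the data; inconclusive = only one of the two criteria met; inactive = mean below limit and not every replicate reaching it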
Target sequence (P55789 whole entry, looked up): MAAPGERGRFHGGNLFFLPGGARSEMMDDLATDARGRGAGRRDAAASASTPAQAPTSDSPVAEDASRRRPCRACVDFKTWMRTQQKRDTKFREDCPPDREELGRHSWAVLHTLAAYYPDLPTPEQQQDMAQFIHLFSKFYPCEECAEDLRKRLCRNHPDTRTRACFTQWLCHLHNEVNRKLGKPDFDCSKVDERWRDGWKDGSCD
PP5 inh: inhibitors of human protein phosphatase 5 (PP5); P53041; purified PP5c, OMFP substrate fluorescence; inhibition, % at 6.7 µM; 0.18% of 320,000 active;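 active = inhibition above the campaign's mean inhibition across all tested compounds plus 3 SD, cut at about 9.5% in these data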;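 note: 0% = DMSO only and 100% = 100 µM cantharidin control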
PP1 inh confirm: confirmation of human PP1 phosphatase inhibitors. shares compounds with PP1 inh. purified PP1alpha, OMFP substrate fluorescence. inhibition, % at 6.7 µM. 52% of 1,900 active. AID 2358;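 active = mean PP1 inhibition above a set limit taken from the earlier primary screen, cut at about 15% in these data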
PP5 inh counter: PP5 phosphatase inhibition, counter-screen for PP1 inhibitors; shares compounds with PP1 inh; purified PP5c, OMFP fluorescence; inhibition, % at 6.7 µM; 4% of 1,900 active; AID 2360;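 active = mean PP5 inhibition over triplicate wells above about 9.5% taken from the earlier PP1 screen, limit read from the data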
Starred values were filed as active, the others as inactive; ? = inconclusive; · = not tested or not shown; ! = not active in a repeat.

SMILES	Calb FLC	CSC inhib	PP1 inh	ALR H2O2 inh	PP5 inh	PP1 inh confirm	PP5 inh counter
C/C(=N/NC(=O)c1ccccn1)c1ccco1	-10	12	-1	-11	0	·	·
Cc1ccc(Nc2c(-c3ccc(N4CCOCC4)cc3)nc3cnccn23)cc1	3	4	63*	99*	-1	-3	-3
CC(=O)N1N=C(c2ccccc2OC(=O)/C=C/c2ccccc2)CC1c1ccccc1 (stereo not drawn)	-30	7	21*	-1	2	0	0
Nc1ccc(S(=O)(=O)Nc2nccc(/C=C/c3ccc(Cl)cc3Cl)n2)cc1	2	-5	19*	1	-3	21*	-5
Cc1cccc2c1N(CCOc1ccccc1Cl)C(=O)C2=O	-18	32	18*	-5	6	6	-2
COc1cc(/C=C(\C#N)C(=O)NCCc2ccccc2)cc(OC)c1O	-1	-1	-1	17	-1	·	·
C#CCOCCOCCOCCNc1nc(N2CCN(C(=O)[C@H]([C@@H](C)CC)n3cc([C@@H](N)CC(C)C)nn3)CC2)nc(N2CCN(C(=O)[C@H](Cc3cc4ccccc4[nH]3)n3cc([C@@H](N)Cc4ccc(O)cc4)nn3)CC2)n1	9	-6	25*	-8	7	-15	6
COCCN(CCOC)S(=O)(=O)c1ccc(C(=O)Nc2nnc(CSC)o2)cc1	-13	-2	2	-6	1	·	·
Cc1cc(Cl)ccc1Oc1ccccc1C(=O)CC#N	22	26	20*	7	1	0	-8
N#C/C(=C/c1cn(-c2ccccc2)nc1-c1cccc(OCc2ccc(F)cc2)c1)C(=O)NCCCn1ccnc1	2	99*	22*	3	5	8	-3
Cc1c(NC(=O)CN2C(=O)NC3(CCCCC3C)C2=O)cccc1[N+](=O)[O-] (stereo not drawn)	·	·	-1	·	0	·	·
CSc1nsc(SCC(=O)Nc2nc3ccc(C)cc3s2)n1	?	1	26*	2	0	19*	-5
Cc1cc(NC(=O)Cc2cccs2)no1	·	-14	28*	·	2	0	-5
N#Cc1ccc(NC(=O)c2cc(-c3cccs3)on2)cc1	-7	-1	-3	50	0	·	·
CCC1(c2ccccc2)NC(=S)N(c2ccc(C)c(C)c2)N1 (stereo not drawn)	-15	2	-2	·	2	·	·
Cc1ccccc1-n1c(SCC(=O)c2c(N)n(C)c(=O)n(C)c2=O)nnc1-c1cccnc1	3	-8	-7	0	3	·	·
CC(C)(C)C1CCC(C(=O)Nc2ccccc2N2CCOCC2)CC1 (stereo not drawn)	·	7	-1	1	4	·	·
CCN1CCN(Cc2ccc(NC(=O)c3cc(NC(=O)c4cncc(-c5ccc(C#N)cc5)c4)cc(OC)c3)cc2C(F)(F)F)CC1	1	31	51*	-7	5	15	0
O=C(CSc1cn(CCNC(=O)c2ccc3ccccc3c2)c2ccccc12)NCc1ccco1	5	24	18*	-7	5	5	5
CCOC(=O)c1ccc(NC(=O)COc2ccc(-n3cnnn3)cc2)cc1	5	5	20*	-3	1	5	-6
O=C(Nc1ccc(Oc2cccnc2)cc1)C1CCN(Cc2cc(Cl)ccc2O)CC1	3	20	-2	-1	5	·	·
Cc1ccc(C2=NN(C(=O)CCC(=O)O)C(c3cn(-c4ccccc4)nc3-c3ccc(C)cc3)C2)cc1 (stereo not drawn)	41	9	20*	8	8	23*	2
COc1cccc(/C=C/c2ccc3cccc(O)c3n2)c1OC	4	66	20*	-2	0	17*	-4
CCCCCCN(C(=O)CCCCCN1C(=O)NC(c2ccc(-c3ccccc3)cc2)C(C(=O)OCc2ccccc2)=C1C)C(C(=O)NCCCC)c1ccccn1 (stereo not drawn)	0	·	·	·	·	·	·
COc1ccc2ccc(C(C)(C(C)=O)C(=O)OC(C)C)cc2c1 (stereo not drawn)	·	-4	-3	0	0	·	·
SMILES	Calb FLC	CSC inhib	PP1 inh	ALR H2O2 inh	PP5 inh	PP1 inh confirm	PP5 inh counter
Cc1ccc(NC(=O)/C(C#N)=C/c2cn(CC(=O)NCc3ccco3)c3ccccc23)cc1C	-2	37	32*	1	1	31*	-1
Cc1ccc(NC(=O)CCC(=O)c2cccs2)cc1	-19	-7	3	-4	1	·	·
Cc1cc(C)c2nc(N3C(=O)C(O)=C(C(=O)c4ccco4)C3c3ccc(O)cc3)sc2c1 (stereo not drawn)	·	29	34*	99*	3	30*	2
COC(=O)c1cccc(Nc2nc(-c3cccnc3)nc3ccccc23)c1	16	31	1	-10	-2	·	·
O=C(O)CN1C(=O)/C(=C\c2ccccc2OCc2ccc(Cl)cc2Cl)SC1=S	30	48	24*	87*	0	21*	0
C#CCOCCOCCOCCNc1nc(N2CCN(C(=O)CCCCCCCCCCNC(=O)[C@@H](CCC(=O)O)n3cc(CCCCCN)nn3)CC2)nc(N2CCN(C(=O)CCCCCCCCCCNC(=O)[C@H](CCCCN)n3cc(C[C@@H](C)CC)nn3)CC2)n1	·	3	18*	-9	1	11	2
CCc1cccc(NC(=O)c2ccc(Cn3c(=O)[nH]c4ccsc4c3=O)cc2)c1	-3	-2	18*	-1	2	13	0
CCOc1ccccc1-c1cc(C(=O)N/N=C/c2cccnc2)c2ccccc2n1	-2	·	-4	-11	2	·	·
Nc1c(C(=O)c2ccc(Br)cc2)oc2ccccc12	-6	13	18*	-4	3	-4	-3
CN(c1ccccc1)S(=O)(=O)c1ccc(C(=O)Nc2nnc(C3=COCCO3)o2)cc1	?	23	26*	98*	1	15*	2
Cc1ccc(NC(=O)Cn2c(O)c(N=NC(N)=S)c3ccccc32)cc1	-13	10	21*	-9	1	10	-6
CCOC(=O)c1c(NC(=O)C2C3CCC(O3)C2C(=O)O)sc(C)c1-c1ccc(C)cc1 (stereo not drawn)	13	-2	20*	7	33*	13	13*
O=C(CSc1nc2ccc(Nc3nc(N4CCCC4)nc(N4CCCC4)n3)cc2s1)NCc1ccco1	12	20	19*	·	0	5	2
CCCCN(CC)c1nc(N)c(C#N)c(CC#N)c1C#N	26	-12	4	·	3	·	·
Cc1ccccc1-c1nnc(NC(=O)c2ccc(N3C(=O)CCC3=O)cc2)s1	0	-4	-2	-14	4	·	·
CCCNC(=O)c1c(C)cc(=O)oc1C	8	-2	0	36	2	·	·
O=C(NCCO)C(=O)Nc1cc2c3c(c1)CC(=O)N3CCC2	-15	10	2	·	-1	·	·
CC1CCc2c(C(=O)Oc3cccc(-n4cnnn4)c3)csc2C1 (stereo not drawn)	16	8	7	-4	5	·	·
CCOC(=O)CCSc1nc(C)c2cc(C)c(C)cc2n1	-4	·	1	4	1	·	·
CC(C)(C)C(=O)Nc1scc(-c2ccc(-c3ccccc3)cc2)c1C(=O)O	33	48	18*	50	-6	8	1

High-throughput results: PubChem, several laboratories
